# From PubChem BioAssay
# This is a sample that favours compounds with a hit; in the whole collection about 10% have one here.
# HPGD inh – HPGD (human) dehydrogenase inhibition; purified HPGD, NADH fluorescence kinetic, PGE2 substrate; 4.3% of 150,000 active; P15428; Potency, µM, for inactives: at the highest dose activity change, negative = inhibition, actives largely listed as inhibitors; active = well fitted inhibition curve with a large enough effect, not every such curve was filed as active; inconclusive = small, poorly fitted or top-dose-only effect, or another doubt; inactive = no such curve, though single readings can be large or run the other way; note: potency is the fitted concentration of half-maximal effect
#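 20 nM HPGD preincubated 15 min at room temperature with compound in 50 mM Tris-HCl pH 8, 0.01% Tween 20. Started with 1 mM NAD+ and 30 uM prostaglandin E2; NADH fluorescence (360/450 nm) read 5 times over 30-s intervals, last minus first.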
# aGal spleen mod – inhibitors or activators of human alpha-galactosidase in spleen homogenate | P06280 | human spleen homogenate, 4MU-alpha-Gal fluorescence, 40 min | Potency, µM (titrated, usually from 80 µM), inactives show at the top dose activity change, negative = inhibition, most hits filed as inhibitors | 0.008% of 240,000 active | AID 2107;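 note: potency is the fitted concentration of half-maximal effect; 0% = enzyme with vehicle and -100% = no enzyme basal signal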
#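 qHTS titration in buffer at pH 5.0. Alpha-galactosidase activity in spleen homogenate was measured via 4-methylumbelliferone release from 1 mM fluorogenic substrate after 40 min at 37C and a pH 10 stop. AC50 came from Hill fits of control-normalized data.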
# ALDH1A1 block – ALDH1A1 (human) enzyme inhibition; Purified ALDH1A1, NADH fluorescence, propionaldehyde substrate; P00352; Potency, µM (titrated, usually from 75.3 µM), for inactives: at the top dose activity, negative = inhibition, usual class: inhibitors; 7.3% of 220,000 active; active = well fitted inhibition curve with a large enough effect, not every such curve was filed as active; inconclusive = small, poorly fitted or top-dose-only effect, or another doubt; inactive = no such curve, though single readings can be large or run the other way;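 note: potency is the fitted concentration of half-maximal effect; plate controls were no enzyme wells and a reference inhibitor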
# Target sequence (P00352 whole entry, looked up): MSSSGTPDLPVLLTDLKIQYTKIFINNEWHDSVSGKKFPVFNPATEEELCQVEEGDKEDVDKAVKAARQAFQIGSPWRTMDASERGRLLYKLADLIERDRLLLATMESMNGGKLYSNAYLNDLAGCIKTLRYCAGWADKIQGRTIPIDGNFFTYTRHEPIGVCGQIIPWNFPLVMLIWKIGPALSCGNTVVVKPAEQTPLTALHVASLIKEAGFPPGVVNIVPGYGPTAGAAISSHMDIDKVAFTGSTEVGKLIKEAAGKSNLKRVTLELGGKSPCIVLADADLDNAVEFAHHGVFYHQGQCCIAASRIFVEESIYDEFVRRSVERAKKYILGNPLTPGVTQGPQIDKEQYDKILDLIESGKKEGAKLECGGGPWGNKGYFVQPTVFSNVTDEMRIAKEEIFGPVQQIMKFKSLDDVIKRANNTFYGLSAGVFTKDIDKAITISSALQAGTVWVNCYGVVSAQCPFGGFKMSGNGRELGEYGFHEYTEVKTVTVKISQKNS
# PNC inhibitor – perinucleolar compartment assembly inhibition; activity change (PNC), negative = inhibition, % at 10 µM; PC3M PTB-GFP, PNC prevalence imaging, 16 h; active compounds read low; AID 2417; 3.1% of 140,000 active;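 active = readout at or below -70, meaning at least 70% loss of cells showing the perinucleolar compartment, a nuclear body marking cancer cells; inconclusive = readout between -30 and a set limit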;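 note: plate controls were DMSO wells for no effect and camptothecin positive control wells for full effect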
#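 Read-out is percentage of cells bearing a perinucleolar compartment, from automated 20x imaging of fixed, Hoechst-stained PC3M PTB-GFP cells. Cells were seeded 4 h, then exposed 16 h to compound (23 nl of library stock) in duplicate plates.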
# GLA inh pH 4.5 – alpha-galactosidase A (human) inhibition, pH 4.5. AID 1467. P06280. purified enzyme, 4-MU-alpha-Gal fluorescence, pH 4.5. activity change, negative = inhibition, % at 105 µM. 230,000 tested, under 10 active;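 note: 0% = full activity with enzyme and -100% = basal without enzyme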
# 12-hLO inh – inhibitors of human 12-lipoxygenase (ALOX12); purified 12-hLO, xylenol orange hydroperoxide absorbance; Potency, µM (top dose mostly 57.1 µM), for inactives: at the top dose activity change, negative = inhibition, hits mostly inhibitors; 0.12% of 150,000 active; note: potency is the fitted concentration of half-maximal effect; nearly all actives have a fitted effect of over 55% in size
#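 Lipoxygenase turnover measured by absorbance at 573 and 405 nm after Fe-XO development. Human 12hLO 150 nM, arachidonate 40 uM, pH 7.0 Hepes buffer with detergent; 15 min compound preincubation, 30 min reaction.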
# Starred values were filed as active, the others as inactive; ? = inconclusive; . = no result shown; ! = not confirmed by another sample; [ ] = dose if it differs, or a comment. Unless noted, calls come from the whole dose curve; as a rule, active = well fitted curve in the direction sought with a large enough effect; inconclusive = small, poorly fitted or top-dose-only effect, or another doubt; inactive = no such curve, though single readings can be large; an effect the other way counts as inactive or inconclusive. Unless noted, % is set by controls: 0 for no effect and ±100 for the full control effect.
SMILES,HPGD inh,aGal spleen mod,ALDH1A1 block,PNC inhibitor,GLA inh pH 4.5,12-hLO inh
O=C(c1cc2cc(Br)cc(Br)c2oc1=O)N1CCCC1,28µM*,-2%,?,-19,4,1%
CCNC(=O)C/C(C)=N/NC(=O)C(=O)Nc1ccc(CC)cc1,.,7%,0%,.,-5,.
c1ccc(-c2n[nH]c3ccccc23)cc1,14µM*,-2%,?,17,-3,2%
Cc1cccc(CNc2ncnc3ccc(-c4ccccc4CN(C)C)cc23)c1,?,3%,?,.,-17,-4%
O=C(Nc1ccccc1)c1ccc2nc(-c3ccco3)c(-c3ccco3)nc2c1,5µM*,10%,0.18µM*,21,-5,-29%
O=C(O)C1CCc2sc3[nH]c(=S)n(-c4ccccc4)c(=O)c3c21 (stereo not drawn),.,7%,.,.,8,.
CNC(=O)c1nnsc1S(=O)(=O)c1ccc(Cl)cc1,.,5%,2µM*,.,3,.
O=C(Nc1nc2ccc(S(=O)(=O)N3CCOCC3)cc2s1)c1cccs1,.,25%,?,.,-4,.
Brc1ccc(-c2nnc3sc(CN4CCC5(CC4)OCCO5)cn23)cc1,?,-4%,-7%,20,0,4%
COC(=O)c1ccc(C(NC(=O)OCc2ccccc2)/C(=C/[C@@H](C)C(=O)N(C)Cc2ccccc2)c2cccnc2)cc1 (stereo partly drawn),-11%,4%,-1%,.,-26,0%
OCC#CCSc1nnc(-c2ccc(Br)cc2)o1,-1%,0%,12%,-14,2,-2%
CN(Cc1ccccc1)S(=O)(=O)c1cccc2cccnc12,22µM*,4%,8.9µM*,?,1,12%
CCN(CC)C(=O)/C(=C\c1ccc(Br)cc1)NC(=O)c1ccccc1OC,.,11%,-12%,?,8,-6%
CN(C)CCNc1nc2c(c(=O)[nH]c(=O)n2C)n1CC(O)COc1ccc(Cl)cc1 (stereo not drawn),-8%,7%,-1%,-27,2,4%
N=C(N)SCc1ccc(Cl)cc1Cl (tested in a mixture with another compound),?,.,6%[13.5 µM],.,.,2%[11.4 µM]
Cc1ccsc1/C=N/n1c(-c2ccncc2)n[nH]c1=S,28µM*,7%,-6%,18,1,-2%
C=CCn1c(SCC(=O)c2ccc(OC)cc2)nnc1-c1cc2cccc(OC)c2o1,2%,0%,-10%,-123*,0,-8%
Nc1sc2c(c1C(=O)c1ccccc1)CCCC2,?,6%,14µM*,6,-6,-21%
C/C(=N\NC(=O)C(C)n1nc(C)c([N+](=O)[O-])c1C)c1ccccc1O (stereo not drawn),-21%,4%,1%,37,-6,-5%
CCCCn1c2ccc(F)cc2c2nnc(NN)nc21,.,-7%,2.2µM*,.,-3,.
CN(C)c1ccc(/C=C(\C#N)C(=O)c2ccccc2)cc1,.,-2%,7.1µM*,.,-4,.
CCOC(=O)c1c(C)nn(Cc2cccc(Cl)c2)c1N,28µM*,3%,7%,?,-1,-6%
Cc1[nH]nc(N=CC2=C(O)CC(C)(C)CC2=O)c1-c1ccccc1,-17%,-1%,28µM*,?,-7,1%
CCCn1c(SCC(=O)c2c(C)[nH]c(C)c2C(=O)OCC)nc2ccccc21,0%,2%,-1%,-17,-2,-1%
COCCCNC(=O)c1ccc(Cn2c(=O)c3ccccc3n(Cc3ccccc3C#N)c2=O)cc1,-22%,-3%,?,14,-6,2%
SMILES,HPGD inh,aGal spleen mod,ALDH1A1 block,PNC inhibitor,GLA inh pH 4.5,12-hLO inh
Cc1ccc(C)c(S(=O)(=O)N2C(=S)NC(=O)C2CC(C)C)c1 (stereo not drawn),0%,5%,-5%,-5,-11,0%
COc1ccc(C2c3[nH]c4ccccc4c3CC3C(=O)N(CCc4ccc(OC)c(OC)c4)CC(=O)N32)cc1 (stereo not drawn),-12%,3%,?,.,-13,.
CCOc1cccc(C2NC(=S)NC(C)=C2C(=O)Nc2ccccc2)c1 (stereo not drawn),-4%,1%,2.2µM*,-24,-3,-1%
O=C(CSc1nnc(C2CC2)n1-c1ccccc1)NCc1ccco1,-11%,-12%,-3%,-22,-5,0%
CCN(CC)c1ccc(/C=N/Nc2ccc(C)cc2)c(O)c1,32µM*,1%,10µM*,-12,-5,-11%
COc1ccc(CC(=O)NNC(=S)Nc2ccc(Br)cc2)cc1,-19%,3%,18µM*,11,-7,-11%
COc1cccc(Cn2nnc3c(=O)[nH]c(C4CCCN(C(=O)c5ccccc5Cl)C4)nc32)c1 (stereo not drawn),14µM*,-12%,7.9µM*,?,-28,-5%
c1ccc(Oc2cc(-c3ccccc3)nc(-c3ccccc3)n2)cc1,-9%,-2%,1%,48,3,1%
COc1cccc(-c2nc(CS(=O)(=O)CC(=O)N3CCN(c4ccccn4)CC3)c(C)o2)c1,-10%,3%,32µM*,?,5,-1%
O=C(NCc1cccc(C(F)(F)F)c1)c1cccc(S(=O)(=O)NCc2ccccc2)c1,-7%,2%,4%,43,-20,0%
Cc1ccc(NC(=O)COC(=O)C2CSC3(C)CCC(=O)N23)cc1S(=O)(=O)N1CCOCC1 (stereo not drawn),.,-1%,?,.,-1,.
Cc1cc(/C=N/NC(=O)Cn2c3ccccc3c(=O)c3ccccc32)c(C)n1-c1ccc(Cl)cc1,?,?,?,-88*,14,-1%
CCN(CC(=O)Nc1ccc(C)c(F)c1)CC(=O)NC(C)(C)C,.,-7%,1%,.,3,.
O=C(COc1ccc(/C=N/NC(=O)c2ccccc2O)cc1)Nc1ccccc1,.,9%,?,.,-2,.
Cc1cc(C)c(C#N)c(SCC(=O)OC2CCCCC2)n1,16µM*,-3%,28µM*,-83*,-6,-11%
CC(=O)Nc1ccc(S(=O)(=O)N2CCN(Cc3ccccn3)CC2)cc1,-2%,0%,?,-27,3,0%
CCn1c(NC(=O)c2ccc(F)cc2)c2ccccc2nc1=O,-2%,10%,0%,25,-5,1%
CC(C)(C)NS(=O)(=O)c1ccc(CCC(=O)Nc2ccc3c(c2)OCCO3)cc1,-6%,-1%,4µM*,-15,-7,0%
Cc1ccc(C2C(C#N)=C(N)N(c3ncn[nH]3)C3=C2C(=O)CC(C)(C)C3)cc1 (stereo not drawn),2%,0%,5%,-24,-1,3%
O=C(N/N=C/c1ccc(N2CCOCC2)cc1)c1ccc(NS(=O)(=O)c2cccs2)cc1,.,-5%,?,.,?,.
COc1ccc(N=Nc2nc3cc(Br)c(Br)cc3n2C)c(OC)c1,7.9µM*,9%,12%,-16,6,-23%
Nc1nc(C2CC(=O)OC23CCCCC3)cs1 (stereo not drawn),-7%,-2%,?,-119*,-12,0%
CCOC(=O)N1CCC(N2CCN(S(=O)(=O)c3ccc(Cl)cc3)CC2)CC1,-13%,9%,14µM*,9,2,-21%
CCc1ccc2[nH]c(=O)c(C(c3nnnn3CCOC)N3CCN(c4ccc(F)cc4)CC3)cc2c1 (stereo not drawn),-11%,6%,?,?,-15,-1%
Cc1ccc(C)c(/C(O)=C2/C(=O)C(=O)N(CCN3CCOCC3)C2c2ccc(C)o2)c1 (stereo not drawn),-15%,-3%,?,-4,-7,-3%
